According to PubChem BioAssay:
Calls of active or inactive are those of the source.

Columns and labels:
[1] = molecular target: Albumin (Bos taurus) (UniProt P02769); test: compounds binding labelled BSA control protein – biochemical, small-molecule microarray, Alexa647 label, 635/667 nm fluorescence, artefact control for SMM control protein annotation, profiling panel (AID 1118); details: BSA-A647 binding, fluorescence 635 nm, higher = more signal;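 note: score merges 667 nm emission intensity and signal-to-noise per printed compound spot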
Sequence of Albumin (Bos taurus) (P02769 whole entry, looked up): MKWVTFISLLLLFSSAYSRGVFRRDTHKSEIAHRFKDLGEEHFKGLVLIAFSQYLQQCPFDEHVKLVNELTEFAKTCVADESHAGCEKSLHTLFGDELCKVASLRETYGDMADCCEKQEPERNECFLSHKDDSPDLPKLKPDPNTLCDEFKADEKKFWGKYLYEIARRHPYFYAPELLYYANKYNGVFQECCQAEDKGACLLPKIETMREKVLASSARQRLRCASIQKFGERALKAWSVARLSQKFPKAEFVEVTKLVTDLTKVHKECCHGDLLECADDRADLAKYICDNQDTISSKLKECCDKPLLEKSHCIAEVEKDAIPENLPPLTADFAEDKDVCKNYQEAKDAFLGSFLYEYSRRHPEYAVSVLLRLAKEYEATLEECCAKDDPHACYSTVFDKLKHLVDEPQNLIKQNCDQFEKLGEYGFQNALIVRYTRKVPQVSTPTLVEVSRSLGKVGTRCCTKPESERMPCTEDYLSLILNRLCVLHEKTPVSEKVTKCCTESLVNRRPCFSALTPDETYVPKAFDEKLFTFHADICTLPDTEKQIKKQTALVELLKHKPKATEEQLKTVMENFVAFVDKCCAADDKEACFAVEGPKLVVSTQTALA

[2] = probe aXIP binding to arrayed compounds – biochemical, NeuroSMM set, 635/667 nm fluorescence, primary screen (AID 1119); details: small-molecule microarray, higher = more signal, called active from +8 up or from −8 down;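 note: probe is the protein aXip251-270 applied at 1 µg/mL to compound-printed slides; binding of probe to printed compounds measured as 667 nm fluorescence plus signal to noise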
[3] = probe aNOTCH3 binding on compound microarray – biochemical, small-molecule microarray, 635/667 nm fluorescence, primary screen (AID 1120); details: higher = more signal;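 note: probe is a biotin-tagged antibody raised against NOTCH3 rather than NOTCH3 protein; score merges spot fluorescence near 667 nm with spot signal to noise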
[4] = probe aNOTCH2 binding on compound microarray – biochemical, small-molecule microarray, 635/667 nm fluorescence, primary screen (AID 1121); details: higher = more signal;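 note: score merges feature fluorescence read at 667 nm with its signal to noise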
[5] = molecular target: Carbonic anhydrase 2 (Homo sapiens) (UniProt P00918); test: compounds binding carbonic anhydrase 2 – biochemical, small-molecule microarray, Alexa647-labelled CAII, profiling panel (AID 1122); details: CAII-A647 binding fluorescence, higher = more signal
[6] = COS7 lysate on small-molecule microarray, probe aHis, 635 nm (AID 1123); details: COS7 cell lysate, fluorescence, higher = more signal;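 note: z-score combines 667nm fluorescence intensity with signal-to-noise per printed compound spot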
[7] = probe aLAP1 signal on lysate-treated microarray – cell lysate, small-molecule microarray, COS7 lysate, primary screen (AID 1124); details: probe aLAP1, fluorescence, higher = more signal;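 note: lysate comes from COS7 cells expressing LAP1 and is applied at 0.3 µg/mL; score merges spot fluorescence near 667 nm with signal-to-noise over triplicate slides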
[8] = system: Sam68 (KHDRBS1); test: compounds binding KHDRBS1 protein – biochemical, small-molecule microarray, 635 nm fluorescence, primary screen (AID 1125); details: higher = more signal;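 note: score merges 667 nm channel intensity with signal to noise over triplicate slides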
[9] = system: Chordin-like protein 2 (CHRDL2); test: compounds binding chordin-like 2 – biochemical, small-molecule microarray, 635 nm fluorescence, primary screen (AID 1126); details: fluorescence 635 nm, higher = more signal;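 note: printed compound slides probed with Chrdl2 protein at 4 µg/mL for 1 h at 4 C; score merges 667 nm emission intensity with signal to noise over three replicate slides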
[10] = molecular target: Concanavalin-A (Canavalia ensiformis) (UniProt P02866); test: compounds binding concanavalin A lectin – biochemical, small-molecule microarray, Alexa647 label, 635 nm, artefact control for SMM control protein annotation, primary screen (AID 1127); details: ConA-A647 binding fluorescence, higher = more signal;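 note: z combines 667 nm emission intensity with signal-to-noise across three replicate slides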
Sequence of Concanavalin-A (Canavalia ensiformis) (P02866 whole entry, looked up): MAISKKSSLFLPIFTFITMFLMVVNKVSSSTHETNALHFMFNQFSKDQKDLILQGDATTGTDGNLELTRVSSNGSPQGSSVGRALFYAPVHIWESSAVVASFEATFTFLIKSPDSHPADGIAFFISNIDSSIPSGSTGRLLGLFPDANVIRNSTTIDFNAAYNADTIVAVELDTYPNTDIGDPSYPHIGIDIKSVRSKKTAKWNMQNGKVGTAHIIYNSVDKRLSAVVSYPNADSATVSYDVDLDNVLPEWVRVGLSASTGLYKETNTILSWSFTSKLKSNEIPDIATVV

[11] = compounds binding Alexa647 anti-His antibody – biochemical, small-molecule microarray, 635 nm fluorescence, artefact control for SMM control protein annotation, primary screen (AID 1128); details: higher = more signal;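 note: score merges feature fluorescence with signal-to-noise for each printed compound spot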
[12] = system: Human papillomavirus type 1a E7 protein (residues 1-88); test: HPV1a E7 small-molecule binders, primary screen, biochemical, small-molecule microarray, residues 1-88, 635 nm (AID 1129); details: small-molecule microarray binding, fluorescence 635 nm; higher = more signal
[13] = molecular target: Focal adhesion kinase 1 (Homo sapiens) (UniProt Q05397); test: PTK2 protein binding on printed compound slides – biochemical, small-molecule microarray, 635/667 nm fluorescence, BSA, DTT, primary screen (AID 1130); details: 635 nm fluorescence, higher = more signal;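 note: composite of spot emission at 667 nm and signal to noise over triplicate slides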
Sequence of Focal adhesion kinase 1 (Homo sapiens) (Q05397 whole entry, looked up): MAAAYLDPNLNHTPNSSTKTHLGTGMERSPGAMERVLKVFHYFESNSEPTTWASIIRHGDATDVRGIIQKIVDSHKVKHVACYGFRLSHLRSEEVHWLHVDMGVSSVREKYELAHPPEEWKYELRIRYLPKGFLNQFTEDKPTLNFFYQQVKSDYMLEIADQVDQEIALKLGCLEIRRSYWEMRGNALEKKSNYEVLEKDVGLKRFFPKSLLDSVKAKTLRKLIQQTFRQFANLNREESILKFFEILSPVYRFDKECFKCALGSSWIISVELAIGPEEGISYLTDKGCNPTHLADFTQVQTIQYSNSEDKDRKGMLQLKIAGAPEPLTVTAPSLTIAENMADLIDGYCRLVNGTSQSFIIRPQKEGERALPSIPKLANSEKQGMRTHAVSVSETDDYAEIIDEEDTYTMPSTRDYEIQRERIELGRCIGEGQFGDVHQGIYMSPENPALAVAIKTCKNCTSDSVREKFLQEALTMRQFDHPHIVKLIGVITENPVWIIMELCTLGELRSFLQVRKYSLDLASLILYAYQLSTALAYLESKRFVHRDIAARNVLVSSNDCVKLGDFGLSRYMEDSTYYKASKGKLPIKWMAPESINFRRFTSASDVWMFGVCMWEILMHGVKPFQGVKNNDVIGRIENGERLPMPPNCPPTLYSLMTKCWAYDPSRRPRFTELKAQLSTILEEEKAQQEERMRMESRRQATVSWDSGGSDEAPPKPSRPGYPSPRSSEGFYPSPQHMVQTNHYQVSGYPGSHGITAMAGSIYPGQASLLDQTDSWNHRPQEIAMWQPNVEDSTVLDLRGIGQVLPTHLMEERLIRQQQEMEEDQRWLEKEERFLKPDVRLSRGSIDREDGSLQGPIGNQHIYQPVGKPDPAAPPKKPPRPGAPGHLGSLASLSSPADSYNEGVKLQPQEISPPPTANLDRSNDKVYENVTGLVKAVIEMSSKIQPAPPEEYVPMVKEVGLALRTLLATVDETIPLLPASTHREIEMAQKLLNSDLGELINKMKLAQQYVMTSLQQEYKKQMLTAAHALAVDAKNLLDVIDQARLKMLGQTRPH

[14] = system: Fibrinogen (Alexa647-labelled); test: Alexa647-fibrinogen binding to printed small molecules – biochemical, small-molecule microarray, 635/667 nm fluorescence, artefact control for SMM control-protein annotation, profiling panel (AID 1131); details: fibrinogen-A647 binding fluorescence, higher = more signal;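 note: z-score merges 667 nm fluorescence with per-spot signal-to-noise over triplicate slides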
[15] = molecular target: Follistatin (Homo sapiens) (UniProt P19883); test: FST protein binding to printed compounds – biochemical, small-molecule microarray, 635/667 nm fluorescence, primary screen (AID 1132); details: 635 nm fluorescence, higher = more signal
Sequence of Follistatin (Homo sapiens) (P19883 whole entry, looked up): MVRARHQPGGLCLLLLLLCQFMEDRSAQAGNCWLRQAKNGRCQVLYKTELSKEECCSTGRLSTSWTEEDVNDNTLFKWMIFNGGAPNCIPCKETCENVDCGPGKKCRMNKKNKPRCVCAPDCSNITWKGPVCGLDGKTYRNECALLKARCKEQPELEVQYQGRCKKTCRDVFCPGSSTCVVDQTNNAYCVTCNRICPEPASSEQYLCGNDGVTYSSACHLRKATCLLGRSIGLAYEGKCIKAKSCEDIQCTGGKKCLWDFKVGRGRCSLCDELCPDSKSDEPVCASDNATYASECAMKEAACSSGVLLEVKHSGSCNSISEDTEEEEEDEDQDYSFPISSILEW

[16] = molecular target: Fibroblast growth factor 2 (Homo sapiens) (UniProt P09038); test: basic fibroblast growth factor binding to printed compounds – biochemical, small-molecule microarray, 635/667 nm fluorescence, primary screen (AID 1133); details: FGF2, fluorescence 635/667, higher = more signal
Sequence of Fibroblast growth factor 2 (Homo sapiens) (P09038 whole entry, looked up): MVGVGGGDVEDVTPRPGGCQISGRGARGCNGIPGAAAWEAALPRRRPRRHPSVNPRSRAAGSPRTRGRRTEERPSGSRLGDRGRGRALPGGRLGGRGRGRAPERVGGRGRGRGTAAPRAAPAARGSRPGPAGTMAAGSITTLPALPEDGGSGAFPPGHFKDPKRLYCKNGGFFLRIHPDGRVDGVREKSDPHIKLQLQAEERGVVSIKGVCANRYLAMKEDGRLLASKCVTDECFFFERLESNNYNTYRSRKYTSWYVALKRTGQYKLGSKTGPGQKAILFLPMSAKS

[17] = JC-1 mitochondrial potential readout, lung cancer cells – cell-based, A549, JC-1 fluorescence, basal, 24 h, 100 nL, profiling panel (AID 1138); details: higher = more signal;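 note: A549 lung adenocarcinoma cells under basal conditions with no added stimulus; test concentration not given here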
[18] = system: Lefty1; test: Lefty1 protein binding to printed compounds – biochemical, small-molecule microarray, 635/667 nm fluorescence, primary screen (AID 1139); details: fluorescence 635/667, higher = more signal
[19] = system: wheat germ agglutinin (Triticum aestivum), Alexa647-labelled; test: Alexa647-WGA lectin binding to printed small molecules – biochemical, small-molecule microarray, 635/667 nm fluorescence, artefact control for SMM control-protein annotation, profiling panel (AID 1140); details: WGA-A647 binding, 635 nm fluorescence, higher = more signal;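 note: score merges 667 nm feature emission with signal to noise over triplicate slides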
[20] = molecular target: Luciferin 4-monooxygenase (Photinus pyralis) (UniProt P08659); test: inhibition of purified Photinus pyralis luciferase – biochemical, luminescence, purified enzyme, 2006 set, primary screen (AID 1141); details: purified firefly luciferase, SteadyGlo luminescence, 30 min; higher = more signal, called active from +8 up or from −8 down;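 note: cell-free assay with purified firefly luciferase at 100 ng per well in PBS; test concentration not given here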
Sequence of Luciferin 4-monooxygenase (Photinus pyralis) (P08659 whole entry, looked up): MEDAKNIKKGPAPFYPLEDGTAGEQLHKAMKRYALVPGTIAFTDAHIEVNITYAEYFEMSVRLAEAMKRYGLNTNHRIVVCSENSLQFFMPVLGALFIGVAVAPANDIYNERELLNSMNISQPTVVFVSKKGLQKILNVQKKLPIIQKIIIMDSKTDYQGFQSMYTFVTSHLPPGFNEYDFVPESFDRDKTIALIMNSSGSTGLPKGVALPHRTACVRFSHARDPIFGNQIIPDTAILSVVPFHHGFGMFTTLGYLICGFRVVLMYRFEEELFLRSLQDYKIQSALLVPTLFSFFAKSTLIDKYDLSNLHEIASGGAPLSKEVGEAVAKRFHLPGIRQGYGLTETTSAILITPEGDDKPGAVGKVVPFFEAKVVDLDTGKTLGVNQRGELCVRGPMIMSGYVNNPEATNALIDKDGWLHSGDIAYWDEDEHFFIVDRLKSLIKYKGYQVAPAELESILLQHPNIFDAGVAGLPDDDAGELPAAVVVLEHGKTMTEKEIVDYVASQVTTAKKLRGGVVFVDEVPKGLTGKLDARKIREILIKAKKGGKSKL

| SMILES | composite z-score [1] | composite Z-score [2] | composite z-score [3] | composite z-score [4] | composite z-score [5] | composite z-score [6] | composite z-score [7] | composite z-score [8] | composite z-score [9] | composite z-score [10] | composite z-score [11] | composite z-score [12] | composite z-score [13] | composite z-score [14] | composite z-score [15] | composite z-score [16] | z-score [17] | composite z-score [18] | composite z-score [19] | z-score [20] |
| --- | --- | --- | --- | --- | --- | --- | --- | --- | --- | --- | --- | --- | --- | --- | --- | --- | --- | --- | --- | --- |
| COC(=O)[C@H](Cc1ccccc1)N1CC(C)(OC)O[C@@H](Cc2ccccc2)[C@H]1/C=C/C1CC1 (stereo not given in full) | -0.266 | 0.571 (inactive) | -0.165 | -0.108 | 0.348 | 0.763 | 0.106 | 0.417 | -0.359 | 0.371 | 0.575 | 0.145 | 0.0639 | 0.47 | 0.0103 | 0.0959 | 0.385 | -0.14 | 0.808 | -0.138 (inactive) |
| O=C1C2C=CC(C(O)C3CCCCC3)N(Nc3ccccc3F)C2C(=O)N1c1ccccc1 (stereo not given) | 0.97 | 0.485 (inactive) | 0.457 | 0.252 | 0.244 | 2.71 | 1 | 1.31 | 0.426 | 1.2 | 1.87 | 1.23 | 1.76 | 1.01 | 1.17 | -0.494 | -0.791 | 0.168 | 0.682 | -1.02 (inactive) |
| C=CCC(OC(C)=O)[C@@H]1[C@@H](N(Cc2ccc(-c3ccccc3)cc2)C(=O)Cc2ccc(OC)cc2)c2cc(OCCCO)ccc2N1C(=O)c1ccc2ccccc2c1 (stereo not given in full) | 0.234 | -0.0949 (inactive) | -0.043 | -0.176 | 0.269 | 0.198 | 0.165 | 0.0843 | -0.225 | 0.134 | -0.365 | -0.168 | -0.0078 | 0.186 | 0.458 | 0.338 | 0.865 | 0.146 | 0.266 | 0.161 (inactive) |
| O=C1NC(=O)C2C1C=CC(C(O)C(c1ccccc1)c1ccccc1)N2Nc1ccccn1 (stereo not given) | 0.26 | -0.212 (inactive) | 0.15 | 0.256 | 0.809 | 0.899 | 0.754 | -0.0644 | 0.691 | -0.516 | 2.42 | 1.15 | 0.595 | 0.987 | 0.709 | 1.06 | 0.669 | -0.0403 | 0.843 | -2.04 (inactive) |
| O=C1NC(=O)C2C1C=CC(C(O)c1ccc(F)cc1)N2Nc1ccc(Cl)cc1Cl (stereo not given) | 0.369 | 1.69 (inactive) | 0.0488 | -0.0113 | 0.732 | 2.4 | 0.591 | 0.246 | -0.242 | -0.345 | 1.97 | 0.638 | -0.0637 | -0.566 | -0.157 | -0.459 | -0.553 | -0.334 | -0.0287 | -1.32 (inactive) |
| O=C1C2C=CC(C(O)C3CC=CCC3)N(Nc3ccc([N+](=O)[O-])cc3)C2C(=O)N1c1ccccc1 (stereo not given) | 0.82 | 0.626 (inactive) | 0.749 | 0.326 | 0.693 | 2.5 | 1.21 | 1.33 | 0.729 | 1.07 | 2.2 | 1.2 | 0.876 | 0.994 | 1.36 | 0.0341 | -0.861 | 0.307 | 0.862 | 0.83 (inactive) |
| C=CC[C@H](O)c1ccc(O)c2ccccc12 | -0.491 | 0.579 (inactive) | 0.037 | -0.0904 | 0.421 | 1.63 | 0.0233 | 1.06 | 1.4 | 0.79 | 1.02 | 0.604 | 0.126 | 0.24 | 1.4 | 1.49 | -0.0561 | 1.26 | 0.742 | -2.47 (inactive) |
| C=CCNC(=O)[C@@H]1[C@H]2C(=O)O[C@H](c3ccccc3)[C@H](c3ccccc3)N2[C@H](c2ccc(O)cc2)[C@@]12C(=O)N(C(=O)OCCOC)c1ccc(C#CCC(C(=O)OC)C(=O)OC)cc12 | 0.366 | 0.903 (inactive) | 0.0813 | -0.084 | 0.271 | 1.33 | 0.793 | 1.3 | 0.413 | 0.601 | 1.06 | 1.19 | 0.214 | 0.271 | 1.13 | 0.722 | 0.556 | 0.719 | 0.94 | 0.367 (inactive) |
| CCCC1(C(=O)OC)C=C2C(=C(C(C)C)C(=O)C2C)CN1 (stereo not given) | 0.844 | 0.382 (inactive) | -0.0288 | 0.0788 | 0.0703 | 0.614 | 0.976 | -1.36 | -0.454 | -0.981 | 1.76 | -1.58 | -0.222 | -0.727 | -0.927 | -0.434 | 0.905 | -1.1 | -0.116 | 1.88 (inactive) |
| COc1ccc(C(=O)Nc2ccc(CN3C(=O)[C@@]4(O[C@@H](CC(=O)N(CCO)Cc5ccccc5)[C@H]([Si](C)(C)c5ccc(OC)cc5)[C@H]4C)c4ccccc43)cc2)cc1 | 0.469 | 0.226 (inactive) | -0.222 | -0.172 | 0.294 | 0.678 | -0.294 | 0.0422 | 1.01 | 1.1 | 0.757 | 0.066 | 0.385 | 0.0715 | 0.35 | 0.936 | -0.266 | 1.11 | 1.1 | 0.594 (inactive) |
| C[N+](C)(C)CCCC[C@@H]1NC(=O)[C@H]2C[C@@H](C(=O)NCCCCCN)[C@@H](c3ccc(O)cc3)N2C1=O | 0.567 | -0.116 (inactive) | -0.0586 | -0.053 | 0.67 | 1.14 | 0.736 | 1.3 | 0.444 | 1.18 | 3.32 | 1.21 | 0.599 | 1.04 | 1.39 | 1.66 | 0.729 | 1.7 | 1.36 | -0.993 (inactive) |
| COC(=O)[C@@]1(Cc2ccc(F)cc2)[C@H]2c3cc(C(=O)N(C)C)n(Cc4cccc5ccccc45)c3C[C@H]2CN1C(=O)c1ccccc1 | 0.617 | 0.0828 (inactive) | 0.223 | 0.168 | 0.86 | 4.13 | 0.881 | 0.343 | -0.967 | 0.162 | 0.497 | 1.11 | 0.705 | 0.338 | 0.137 | -0.617 | 0.319 | -0.446 | 0.115 | 4.74 (inactive) |
| Cc1ccc(S(=O)(=O)N2[C@@H](c3ccccc3)C(C(=O)O)=CC[C@H]2c2ccc(F)cc2)cc1 | 0.458 | 0.615 (inactive) | -0.0044 | -0.116 | 0.893 | 3.31 | 1.72 | 1.18 | -1.09 | -0.177 | 0.686 | 1.29 | 0.779 | 1.13 | 0.164 | -1.34 | -0.679 | 1.36 | 1.05 | 2.52 (inactive) |
| O=C1O[C@H](c2ccccc2)[C@H](c2ccccc2)N2[C@H]1[C@@H](C(=O)O)[C@]1(C(=O)Nc3ccc(C#CC4(O)CCCCCC4)cc31)[C@H]2c1ccccc1OCCO | 0.9 | 0.0463 (inactive) | 0.451 | 0.0979 | 0.487 | 1.27 | 0.774 | 1.32 | 0.0298 | 1.14 | 1.16 | 1.23 | 0.854 | 0.924 | 0.729 | 0.435 | 0.833 | 0.664 | 1.25 | -3.82 (inactive) |
